Assay results as given in PubChem BioAssay AID1159580 (chemical genetic matrix, 2015).
The whole screen tested about 5,500 compounds, of which about 2,000 (36%) were called active. About 18% were inconclusive and are not listed. Rule as the data show it: active = normalized growth mostly below about 0.91 (no sharp cut-off); inconclusive = no clear call, values can overlap the other calls; inactive = mostly above about 0.92. This is one part of the list.

Assay: chemical genetic growth profiling, strain panel (AID 1159580);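 also: tested at 20 µM; growth read once vehicle control cultures reached saturation at 30 °C; 1 = growth at the plate median or of vehicle wells; lower values mean less growth of the strain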
Details: S. cerevisiae deletion strains, growth OD

Measured: normalized growth

O=C(NC1CCN(Cc2ccc(Cl)c(Cl)c2)CC1)c1ccccc1
inactive: locus YAL013W, strain DEP1, active compounds read low 1.01 | locus YBR229C, strain ROT2, active compounds read low 1 | locus YDL101C, strain DUN1, active compounds read low 0.996 | locus YDR150W, strain NUM1, active compounds read low 0.977 | locus YEL061C, strain CIN8, active compounds read low 0.946 | locus YGR078C, strain PAC10, active compounds read low 1.01 | locus YGR229C, strain SMI1, active compounds read low 1 | locus YHR087W, strain rtc3, active compounds read low 0.987 | locus YJR043C, strain POL32, active compounds read low 1.01 | locus YJR075W, strain HOC1, active compounds read low 1.02 | locus YKL190W, strain CNB1, active compounds read low 1 | locus YLR039C, strain RIC1, active compounds read low 0.94 | locus YLR058C, strain SHM2 (second series), active compounds read low 1.01 | locus YLR085C, strain ARP6, active compounds read low 0.86 | locus YLR262C, strain YPT6, active compounds read low 0.825 | locus YML094W, strain GIM5, active compounds read low 0.889 | locus YMR219W, strain ESC1, active compounds read low 0.992 | locus YMR263W, strain SAP30, active compounds read low 0.998 | locus YNL153C, strain GIM3, active compounds read low 0.988 | locus YNL298W, strain CLA4 (second series), active compounds read low 0.986 | locus YNL322C, strain KRE1, active compounds read low 1 | locus YNR030W, strain Alg12, active compounds read low 0.96 | locus YPL055C, strain LGE1, active compounds read low 0.995 | locus YPL241C, strain CIN2, active compounds read low 0.93 | locus YPR135W, strain CTF4, active compounds read low 0.783
active: locus YHR030C, strain SLT2, active compounds read low 0.641 | locus YOL006C, strain TOP1, active compounds read low 0.683
